Test results as given in PubChem BioAssay (NCATS).
Records with an inconclusive call do not appear. A number with no mark means an inactive call. Unless noted, the call rests on the fitted dose curve; in most records, active means well fitted inhibition curve with a large enough effect; inconclusive means small, poorly fitted or top-dose-only effect; inactive means no such curve, though single readings can be large or run the other way.

System: not listed separately
Experiment: NS1 protein of Zika virus - qHTS assay to identify small molecule inhibitors in human HEK 293 cells (AID 1347053);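 further: plate controls were infected untreated cells for no effect and uninfected cells for full effect; nearly all actives have a fitted effect of over 55% in size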
Settings: HEK293 ZIKV MR766 infection, NS1 TR-FRET, 24 h; series mostly up to 46.1 µM; activity change, negative = inhibition: at the top concentration
In short: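 HEK 293; 20 h pre-culture, 37 C/5% CO2; cpd 1 h pre-infection; ZIKV MR766, MOI = 0.5, 24 h, 37 C; TR-FRET NS1 readout (two anti-NS1 Abs); norm. to no-virus vs infected.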

Row | Structure (SMILES) | activity change, negative = inhibition [%]
1 | CC(O)C(O)[C@H]1CNc2nc(N)[nH]c(=O)c2N1 (some centres not stated) | -1.46
2 | CCOC(=O)C12CC1/C(=N/O)c1ccccc1O2 (configuration not stated) | -1.6
3 | CC(C)(C)c1ccc(/C=C/C(=O)Nc2ccc3c(c2)OCCO3)cc1 | -22.5
4 | Nc1nc2c(cnn2CCc2ccccc2)c2nc(-c3ccco3)nn12 | 13.5
5 | COc1ccccc1N1CCN(CCN(C(=O)c2ccc(F)cc2)c2ccccn2)CC1 | -2.19
6 | NC/C=C\C(=O)O | 21.8
7 | Cc1ccc2c(c1)C(N1CCN(C)CC1)=Nc1cccnc1N2 | 4.33
8 | N#C/C(=C\c1ccc(O)c(O)c1)C(=O)NCCCNC(=O)/C(C#N)=C/c1ccc(O)c(O)c1 | -4.34

Biological target: Tyrosine-protein phosphatase non-receptor type substrate 1 (Homo sapiens) + Leukocyte surface antigen CD47 (Homo sapiens) (UniProt P78324+Q08722)
Experiment: CD47-SIRPalpha protein protein interaction - LANCE assay qHTS validation (AID 1347057; active means well fitted curve in the direction sought with a large enough effect in the signal ratio, with a control signal flat, not every such curve was filed as active; the % refers to the signal ratio; further: 0% is about no effect)
Settings: Recombinant CD47-His / biotin-SIRPalpha, TR-FRET ratio; series mostly up to 38.3 µM; activity change, negative = inhibition: at the top concentration
In short: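 First, His-tagged CD47 and Eu-labelled anti-His antibody met the compound for 30 min; next, site-specifically biotinylated SIRPalpha was added for 30 min; finally streptavidin-APC was added before reading the TR-FRET ratio.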

Tyrosine-protein phosphatase non-receptor type substrate 1 (Homo sapiens) + Leukocyte surface antigen CD47 (Homo sapiens), sequence (P78324 whole entry, looked up): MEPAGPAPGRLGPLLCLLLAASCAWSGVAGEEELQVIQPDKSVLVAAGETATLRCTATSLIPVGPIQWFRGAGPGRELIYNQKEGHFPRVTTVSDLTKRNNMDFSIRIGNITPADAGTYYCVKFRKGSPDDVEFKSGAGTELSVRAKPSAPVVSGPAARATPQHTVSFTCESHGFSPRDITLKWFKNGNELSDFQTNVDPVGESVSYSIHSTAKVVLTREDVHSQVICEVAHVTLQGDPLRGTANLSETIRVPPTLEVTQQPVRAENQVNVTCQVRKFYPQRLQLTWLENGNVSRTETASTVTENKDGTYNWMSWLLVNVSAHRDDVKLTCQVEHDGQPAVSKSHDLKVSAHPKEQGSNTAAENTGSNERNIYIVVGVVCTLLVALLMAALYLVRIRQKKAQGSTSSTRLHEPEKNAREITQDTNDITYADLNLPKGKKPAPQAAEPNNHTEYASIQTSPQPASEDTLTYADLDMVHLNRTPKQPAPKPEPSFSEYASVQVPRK
Tyrosine-protein phosphatase non-receptor type substrate 1 (Homo sapiens) + Leukocyte surface antigen CD47 (Homo sapiens), sequence (Q08722 whole entry, looked up): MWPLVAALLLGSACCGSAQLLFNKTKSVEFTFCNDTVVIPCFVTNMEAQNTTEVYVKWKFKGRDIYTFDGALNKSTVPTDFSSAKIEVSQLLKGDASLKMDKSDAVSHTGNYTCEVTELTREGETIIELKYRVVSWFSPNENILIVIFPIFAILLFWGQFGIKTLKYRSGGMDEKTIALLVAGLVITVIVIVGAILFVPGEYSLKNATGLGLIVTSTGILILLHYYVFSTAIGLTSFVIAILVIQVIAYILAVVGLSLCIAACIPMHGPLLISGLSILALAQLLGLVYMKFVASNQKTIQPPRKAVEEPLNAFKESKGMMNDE

Row | Structure (SMILES) | activity change, negative = inhibition [%]
9 | COc1cc(CC(=O)O)ccc1O | -0.0879
10 | CCCCOC(=O)NS(=O)(=O)c1sc(CC(C)C)cc1-c1ccc(Cn2c(CC)nc3c(C)cc(C)nc32)cc1 | -0.583
11 | C=C1C(=O)O[C@@H]2[C@H]3O[C@]3(C)CCC=C(C)CC[C@@H]12 | 0.22
12 | O=C(O)Cc1c[nH]c2ccc(O)cc12 | -0.373
13 | O=S(=O)(c1cccc2c(Cl)cccc12)N1CCCNCC1 | -0.852
14 | c1ccc(CN2CCC3(CCCc4ccccc43)CC2)cc1 | 2.37
15 | OC1(c2ccc(Cl)cc2)CCN(Cc2c[nH]c3ccccc23)CC1 | 2.31
16 | O=C(N[C@@H](Cc1ccccc1)C(=O)CCl)OCc1ccccc1 | 0.237
17 | COc1ccc(NC(=O)c2ccc(-c3ccc(-c4noc(C)n4)cc3C)cc2)cc1N1CCN(C)CC1 | 0.659
